Screening data (PubChem)
VDR inh: Inhibitors of the vitamin D receptor (VDR): qHTS; Vitamin D3 receptor (Homo sapiens), P11473; Potency, µM, for inactives: max response, negative = inhibition, usual class: inhibitors; VDR-SRC2-3 peptide fluorescence polarization, 2 h; 0.93% of 400,000 active; note: % is set by controls: 0 for no effect and ±100 for the full control effect
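Fluorescence polarization assay measuring small-molecule disruption of VDR binding to the coregulator peptide SRC2-3. Compounds were pin-transferred (23 nl) into the reagent mix and incubated 2 h at room temperature before reading.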
PLK1 PBD inh: qHTS for Inhibitors of PLK1-PDB (polo-like kinase 1 - polo-box domain): Primary Screen. Serine/threonine-protein kinase PLK1 (Homo sapiens), P53350. Plk1 PBD binding of FITC phosphopeptide, fluorescence polarization. Potency, µM, inactives show max response, negative = inhibition, actives largely listed as inhibitors. 2.8% of 360,000 active; note: series mostly up to about 57 µM; % is set by controls: 0 for no effect and ±100 for the full control effect; nearly all actives have a fitted effect of over 65% in size
G9a block: qHTS Assay for Inhibitors of Histone Lysine Methyltransferase G9a. 8.8% of 350,000 active. Histone-lysine N-methyltransferase EHMT2 (Homo sapiens), Q96KQ7. Potency, µM (highest dose often 102 µM), for the others: at the top dose activity, negative = inhibition, most hits filed as inhibitors. G9a H3K9 monomethylation, AlphaScreen, 2 h. AID 504332, 2011; note: % is set by controls: 0 for no effect and ±100 for the full control effect; nearly all actives have a fitted effect of over 75% in size
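Compounds were preincubated with 20 nM G9a for 15 min, after which biotinylated H3K9 peptide (500 nM) and SAM (20 uM) started a 2 h room-temperature reaction. Monomethylated product was quantified by antibody-based AlphaScreen chemiluminescence.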
BAZ2B inh: qHTS Assay for Inhibitors of BAZ2B. 4.4% of 360,000 active. Potency, µM (top dose mostly 114 µM), for inactives: top-dose activity change, negative = inhibition, usual class: inhibitors. AlphaScreen BAZ2B-H3K14Ac peptide displacement. Bromodomain adjacent to zinc finger domain protein 2B (Homo sapiens), Q9UIF8; note: % is set by controls: 0 for no effect and ±100 for the full control effect; nearly all actives have a fitted effect of over 60% in size
Target sequence (Q9UIF8 whole entry, looked up, the tested form may be a part): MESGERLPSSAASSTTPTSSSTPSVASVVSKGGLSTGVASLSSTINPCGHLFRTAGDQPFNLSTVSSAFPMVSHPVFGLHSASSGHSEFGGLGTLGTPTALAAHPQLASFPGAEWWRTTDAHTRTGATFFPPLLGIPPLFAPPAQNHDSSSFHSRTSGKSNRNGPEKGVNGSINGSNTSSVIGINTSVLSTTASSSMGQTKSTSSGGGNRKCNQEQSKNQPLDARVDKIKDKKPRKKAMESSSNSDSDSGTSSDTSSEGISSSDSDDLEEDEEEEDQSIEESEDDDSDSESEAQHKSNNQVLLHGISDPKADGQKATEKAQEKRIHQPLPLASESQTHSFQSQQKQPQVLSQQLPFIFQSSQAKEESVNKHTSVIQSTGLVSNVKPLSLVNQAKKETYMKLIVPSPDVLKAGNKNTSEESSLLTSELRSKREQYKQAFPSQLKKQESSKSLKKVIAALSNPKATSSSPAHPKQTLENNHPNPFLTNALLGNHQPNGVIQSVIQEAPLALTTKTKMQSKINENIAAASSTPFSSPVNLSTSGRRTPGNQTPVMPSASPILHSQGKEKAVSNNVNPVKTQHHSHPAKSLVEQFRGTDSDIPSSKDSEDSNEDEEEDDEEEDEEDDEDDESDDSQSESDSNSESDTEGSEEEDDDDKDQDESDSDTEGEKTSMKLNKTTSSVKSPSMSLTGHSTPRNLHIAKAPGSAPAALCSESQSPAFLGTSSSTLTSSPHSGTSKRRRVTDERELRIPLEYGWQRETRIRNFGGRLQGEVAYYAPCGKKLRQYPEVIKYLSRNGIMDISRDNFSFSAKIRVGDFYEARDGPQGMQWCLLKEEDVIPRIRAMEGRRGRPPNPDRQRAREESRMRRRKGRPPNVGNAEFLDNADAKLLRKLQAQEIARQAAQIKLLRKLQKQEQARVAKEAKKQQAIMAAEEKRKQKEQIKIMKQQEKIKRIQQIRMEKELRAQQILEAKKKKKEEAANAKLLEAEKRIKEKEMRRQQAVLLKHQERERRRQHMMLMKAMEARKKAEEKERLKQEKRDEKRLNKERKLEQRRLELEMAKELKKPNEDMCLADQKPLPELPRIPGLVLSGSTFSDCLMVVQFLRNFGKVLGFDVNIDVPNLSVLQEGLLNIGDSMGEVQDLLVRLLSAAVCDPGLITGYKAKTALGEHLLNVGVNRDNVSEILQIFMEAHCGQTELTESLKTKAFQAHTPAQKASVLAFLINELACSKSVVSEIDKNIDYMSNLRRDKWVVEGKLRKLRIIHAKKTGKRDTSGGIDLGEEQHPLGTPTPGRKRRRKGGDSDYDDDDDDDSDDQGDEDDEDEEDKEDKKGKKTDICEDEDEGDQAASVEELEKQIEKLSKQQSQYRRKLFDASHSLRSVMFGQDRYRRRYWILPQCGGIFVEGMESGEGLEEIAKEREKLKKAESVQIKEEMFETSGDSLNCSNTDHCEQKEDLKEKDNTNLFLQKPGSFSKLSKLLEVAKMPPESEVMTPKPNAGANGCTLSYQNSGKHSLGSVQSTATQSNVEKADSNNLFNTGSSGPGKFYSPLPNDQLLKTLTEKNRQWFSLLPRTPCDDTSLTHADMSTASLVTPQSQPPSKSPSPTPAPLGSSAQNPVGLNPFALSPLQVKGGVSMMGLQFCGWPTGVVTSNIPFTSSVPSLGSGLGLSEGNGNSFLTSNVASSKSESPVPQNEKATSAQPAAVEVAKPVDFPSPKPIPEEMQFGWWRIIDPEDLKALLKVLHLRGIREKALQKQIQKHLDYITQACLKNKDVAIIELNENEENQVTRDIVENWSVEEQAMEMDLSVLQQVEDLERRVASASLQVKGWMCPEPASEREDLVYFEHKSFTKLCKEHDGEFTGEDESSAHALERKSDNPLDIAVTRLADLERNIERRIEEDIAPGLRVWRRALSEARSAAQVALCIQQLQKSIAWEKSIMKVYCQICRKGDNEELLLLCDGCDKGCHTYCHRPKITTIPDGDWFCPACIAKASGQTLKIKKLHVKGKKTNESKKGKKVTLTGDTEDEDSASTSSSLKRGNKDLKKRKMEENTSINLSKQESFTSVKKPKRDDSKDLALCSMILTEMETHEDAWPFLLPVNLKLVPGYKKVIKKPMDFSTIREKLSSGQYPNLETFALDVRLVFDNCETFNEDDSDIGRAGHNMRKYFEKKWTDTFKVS
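AlphaScreen displacement of biotin-H3(5-23)K14Ac peptide (50 nM final) from BAZ2B (50 nM final) in PBS pH 7.4, 0.01% Tween-20; complex preformed 30 min RT, then compounds (top 110 uM) 30 min RT, beads 20 min dark.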
JMJD2A Tudor inh: qHTS Assay for Inhibitors of JMJD2A-Tudor Domain | Lysine-specific demethylase 4A (Homo sapiens), O75164 | AlphaScreen JMJD2A-Tudor / H3K4me3 peptide binding | Potency, µM (highest dose often 114 µM), without a hit: top-dose activity change, negative = inhibition, usual class: inhibitors | 4.4% of 390,000 active | AID 504339, 2011; note: % is set by controls: 0 for no effect and ±100 for the full control effect; nearly all actives have a fitted effect of over 50% in size
HP1b binding inh: HTS for Inhibitors of HP1-beta Chromodomain Interactions with Methylated Histone Tails. Chromobox protein homolog 1 (Homo sapiens), P83916. AlphaScreen HP1-beta / biotin-H3K9me3 peptide binding. Potency, µM (highest dose often 114 µM), without a hit: at the highest dose activity change, negative = inhibition, actives largely listed as inhibitors. 0.56% of 390,000 active. AID 540317, 2011; note: nearly all actives have a fitted effect of over 70% in size
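AlphaScreen: HP1-beta (50 nM) preformed 30 min with biotin-H3(1-18)K9me3 peptide (50 nM) in PBS pH 7.4, 0.01% Tween-20. Compound added for 30 min at RT, then streptavidin donor/nickel chelate acceptor beads (10 ug/mL) for 30 min.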
The depositor's hits bear a star; ? = inconclusive; / = not tested or not shown; [ ] = dose if it differs, or a comment. Hits are enriched below; roughly 11% of the tested compounds scored in any of these assays. Calls come from the whole dose curve; as a rule, active = well fitted curve in the direction sought with a large enough effect; inconclusive = small, poorly fitted or top-dose-only effect, or another doubt; inactive = no such curve, though single readings can be large; an effect the other way counts as inactive or inconclusive. Potency is the fitted concentration of half-maximal effect.

SMILES | VDR inh | PLK1 PBD inh | G9a block | BAZ2B inh | JMJD2A Tudor inh | HP1b binding inh
CC(C)CCn1c(=O)c2cccnc2n(CC(=O)Nc2ccccc2)c1=O | 9% | / | -5%[59 µM] | 7% | 0% | 31%
CCOC(=O)C1CCN(Cc2ccc(F)cc2)CC1 | 1% | 1% | ? | -34% | 4µM* | ?
Fc1ccc(-c2onc3ccc(C4OCCO4)cc23)cc1 | 15% | -12% | 18% | -2% | 1% | 13%
O=[N+]([O-])c1ccc(S(=O)(=O)N2CCSC2c2ccco2)cc1 (stereo not drawn) | 79µM* | 12µM* | 8.9µM* | ? | ? | -22%
Fc1ccc(-c2n[nH]c(=S)n2CC2CCCO2)cc1 (stereo not drawn) | 1% | -20% | 2.8µM* | -37% | -4%[11.4 µM] | 6%
CC(=O)Nc1nnc2n1CCS2 | -14% | / | 14µM* | -4% | 22µM* | -8%[57 µM]
COCc1cc(C)nc(OCC(=O)N/N=C/c2ccc(O)cc2)c1C#N | 13% | 0% | 8% | -5% | -10% | 34%
C=C(C)C(=O)c1ccc2c(c1)OCO2 | -1% | / | / | / | / | /
Cc1ccc(C(=O)N/C(=C\c2ccc(F)cc2)C(=O)NCCCn2ccnc2)cc1 | -10% | 0% | 8% | 79µM* | -15% | 55%
Cc1ccc(OCCN2CCOCC2)cc1C | -6% | -14% | -1% | 2% | -10% | 38%
Cc1ccc(C)c(N(C)S(=O)(=O)c2ccc3[nH]cc(C(=O)NC4CCCC4)c(=O)c3c2)c1 | 18% | / | 2%[59 µM] | -17% | ? | 0%
COc1cc(S(=O)(=O)N(Cc2cccnc2)Cc2cccc(OC)c2OC)ccc1-n1cnnn1 | -1% | -2% | 18µM* | 79µM* | 1% | 16%
C=CCOc1ccc(C2C(C(=O)c3ccco3)=C(O)C(=O)N2c2nnc(C)s2)cc1 (stereo not drawn) | ? | 21µM* | -7%[12.7 µM] | 79µM* | 28µM* | -9%
CC(=O)N1CCCc2cc(S(=O)(=O)N3CCN(c4ccccc4F)CC3)ccc21 | 12% | / | -3%[59 µM] | 5% | -5% | 22%[57 µM]
COc1ccc2c(c1)OCC(Cc1ccc(O)c(OC)c1)C2=O (stereo not drawn) | 0% | / | -17%[2.33 µM] | / | / | /
CC(C)Cn1c(-c2ccco2)csc1=Nc1cccnc1 | -18% | ? | 45µM* | 32µM* | -31% | -9%
c1ccc(N2CCOCCOCCOCCOCCOCC2)cc1 | -10% | -9% | -10% | -19% | -22% | 44%
CCOc1ccc(C(=O)Nc2cccc(C(=O)OCc3cc(=O)n4nc(C5CC5)sc4n3)c2)cc1 | 6% | / | 3%[59 µM] | -17% | -17% | 21%
COc1ccc(N2CCN(c3nc4c(C)cccn4c(=O)c3/C=C(\C#N)C(N)=O)CC2)cc1 | -18% | 0% | 32µM* | 35µM* | ? | -10%
COc1ccc(CCNC(=O)c2ccc3nc(Cc4ccccc4)oc3c2)cc1OC | 6% | / | -5%[59 µM] | 1% | -26% | 26%[57 µM]
COc1cccc(-n2c(SCC(=O)N3CCCc4ccccc43)nc3c([nH]c4ccccc43)c2=O)c1 | -7% | / | 0%[59 µM] | 4% | -12% | 13%[57 µM]
CN1C(=O)NC(c2ccccc2[N+](=O)[O-])C2=C1CC(C)(C)CC2=O (stereo not drawn) | 11% | -16% | 50µM* | -20% | -12% | -16%
COc1ccc(CCNCC(C)c2ccccc2)cc1 (stereo not drawn) | -7% | 1% | 45µM* | ? | 7.9µM* | -38%
O=C(COc1ccccc1F)OCc1cc(=O)n2nc(C3CC3)sc2n1 | -4% | / | 17%[59 µM] | -22% | -20% | 3%
CN(CC(=O)Nc1ccc(F)cc1)C(=O)COC(=O)c1cc(S(=O)(=O)N(C)C)ccc1N1CCCC1 | 10% | -1% | -44% | 2% | -13% | 22%
SMILES | VDR inh | PLK1 PBD inh | G9a block | BAZ2B inh | JMJD2A Tudor inh | HP1b binding inh
CN1CCN(c2ncc3nc(-c4ccccc4)c(=O)n(-c4ccccc4)c3n2)CC1 | 1% | / | -1%[12.7 µM] | / | / | /
CC(C)N1CCc2c(sc(NC(=S)NC(=O)c3ccccc3)c2C#N)C1 | -9% | ? | 10µM* | ? | ? | -19%[57 µM]
CSCCC(NS(=O)(=O)c1ccc2c(c1)oc(=O)n2C)C(=O)Nc1ccc(Cl)cc1 (stereo not drawn) | -8% | / | 0%[59 µM] | ? | -23% | 5%
CN(C)c1cccc(NC(=O)CCc2ccccc2)c1 | 3% | -19% | 3.2µM* | ? | 12%[11.4 µM] | ?
Cc1ccc(NS(=O)(=O)c2ccc(CCC(=O)NCc3cccnc3)cc2)cc1 | 10% | -8% | 40µM* | -4% | -3% | 42%
O=C(C[n+]1ccccc1)Nc1ccccc1[N+](=O)[O-] | 7% | -15% | / | -3% | 13% | 64%
Clc1cccc(N2CCN(c3c4c(nc5nncn35)CCC4)CC2)c1 | 21% | / | -36%[59 µM] | ? | -21% | 16%
